Measurements from PubChem BioAssay (EPA / NIEHS).
Records with an inconclusive call do not appear. The source made the active and inactive calls. Rule for the calls, unless noted: active = hit-call score of the fitted dose curve at least 0.9, where 1 is the maximum; inactive = score below 0.9.

Legend:
[1] = biological target: human Retinoid X Receptor beta (RXRb), RXRB (gene 6257) (UniProt P28702); experiment: ATG_RXRb_TRANS: Attagene TRANS-FACTORIAL HepG2 Assay for human Retinoid X Receptor beta (RXRb) (AID 2283013; active = hit-call score of the fitted dose curve at least 0.9, where 1 is the maximum)
Procedure, shortened: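 HepG2 cells transiently transfected with multiplexed reporter units driven by GAL4-UAS and exogenous chimeric NR-Gal4 proteins; treated 24 h. Reporter mRNA measured by RT-PCR, 6-FAM labelling and capillary electrophoresis; gain-of-signal fitted versus DMSO baseline.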

[2] = biological target: human Thyroid Receptor alpha (THRa1), THRA (gene 7067) (UniProt P10827); experiment: ATG_THRa1_TRANS: Attagene TRANS-FACTORIAL HepG2 Assay for human Thyroid Receptor alpha (THRa1) (AID 2283014; active = hit-call score of the fitted dose curve at least 0.9, where 1 is the maximum)
Procedure, shortened: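 HepG2 cells transiently transfected with multiplexed GAL4-UAS reporter units for exogenous chimeric THRa1-Gal4; reporter mRNA measured 24 h after dosing by RT-PCR, 6-FAM labelling, HpaI digestion and capillary electrophoresis. Gain-of-signal fitted versus DMSO baseline.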

[3] = read-out: Interleukin-1 alpha (IL1a), IL1A (gene 3552); experiment: BSK_BE3C_IL1a: BioMAP Diversity Plus: BE3C Assay for Interleukin-1 alpha (IL1a) Biomarker Activity (AID 2283016); conditions: primary human bronchial epithelial cells; actives raise or lower the signal
Procedure, shortened: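 Human primary bronchial epithelial cells (BE3C system) were dosed with compound and IL-1a measured by ELISA 24 h later. Activity was fitted bidirectionally against DMSO baseline; cytotoxicity was tracked in parallel cultures by SRB total-protein staining.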

[4] = read-out: Monocyte Chemoattractant Protein-1 (MCP1), CCL2 (gene 6347); experiment: BSK_3C_MCP1: BioMAP Diversity Plus: 3C Assay for Monocyte Chemoattractant Protein-1 (MCP1) Biomarker Activity (AID 2283017); conditions: primary human endothelial cells (HUVEC); actives raise or lower the signal
Procedure, shortened: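 Primary human umbilical vein endothelial cells (3C system) were exposed to test chemical for 24 h, after which MCP-1 was quantified by ELISA. Activity was fitted bidirectionally against DMSO as negative control and baseline.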

[5] = read-out: Monocyte Chemoattractant Protein-1 (MCP1), CCL2 (gene 6347); experiment: BSK_4H_MCP1: BioMAP Diversity Plus: 4H Assay for Monocyte Chemoattractant Protein-1 (MCP1) Biomarker Activity (AID 2283018); conditions: primary human endothelial cells (HUVEC); actives raise or lower the signal
Procedure, shortened: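 Human umbilical vein endothelial cells (4H system) dosed with chemical; MCP-1 measured by ELISA 24 h after dosing. Bidirectional curve fitting against DMSO negative control as baseline; parallel SRB total-protein staining tracks overt cytotoxicity.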

[6] = read-out: Human Leukocyte Antigen - DR isotype (HLADR), HLA-DRA (gene 3122); experiment: BSK_3C_HLADR: BioMAP Diversity Plus: 3C Assay for Human Leukocyte Antigen - DR isotype (HLADR) Biomarker Activity (AID 2283019); conditions: primary human endothelial cells (HUVEC); actives raise or lower the signal;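 note: ELISA of cell-surface HLA-DR on HUVEC 24 h after dosing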
Procedure, shortened: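 Primary human umbilical vein endothelial cells (3C system) were dosed with compound and cell-surface HLA-DR was quantified by ELISA at 24 h. Activity was fitted bidirectionally against DMSO as negative control and baseline.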

[7] = read-out: Interleukin-8 (IL8), CXCL8 (gene 3576); experiment: BSK_3C_IL8: BioMAP Diversity Plus: 3C Assay for Interleukin-8 (IL8) Biomarker Activity (AID 2283020); conditions: primary human endothelial cells (HUVEC); actives raise or lower the signal
Procedure, shortened: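 Primary human umbilical vein endothelial cells (3C system) were exposed to test chemical for 24 h, then IL-8 was quantified by ELISA. Responses were fitted bidirectionally against DMSO vehicle as baseline.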

[8] = read-out: Monokine induced gamma interferon (MIG), CXCL9 (gene 4283); experiment: BSK_3C_MIG: BioMAP Diversity Plus: 3C Assay for Monokine induced gamma interferon (MIG) Biomarker Activity (AID 2283021); conditions: primary human endothelial cells (HUVEC); actives raise or lower the signal
Procedure, shortened: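 Primary human umbilical vein endothelial cells in the 3C system were exposed to chemical for 24 h, after which MIG was quantified by ELISA. Activity was fitted bidirectionally against DMSO as negative control and baseline.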

[9] = BSK_3C_SRB: Viability Assessment in the BioMAP Diversity Plus: 3C Assay (AID 2283023); conditions: primary human endothelial cells (HUVEC);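 note: fitted both ways against DMSO so a hit may be signal rise or drop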
Procedure, shortened: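 Primary human umbilical vein endothelial cells in the 3C system were read 24 h after compound dosing. Total protein was stained with 0.1% sulforhodamine B after 10% TCA fixation and read at 560 nm, with bidirectional fitting against DMSO as baseline.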

[10] = read-out: Matrix Metallopeptidase 1 (MMP1), MMP1 (gene 4312); experiment: BSK_BE3C_MMP1: BioMAP Diversity Plus: BE3C Assay for Matrix Metallopeptidase 1 (MMP1) Biomarker Activity (AID 2283024); conditions: primary human bronchial epithelial cells; actives raise or lower the signal
Procedure, shortened: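 Primary human bronchial epithelial cells were dosed with test chemicals, and MMP1 levels were measured by ELISA 24 h later. Data were fitted bidirectionally against DMSO as the negative control and activity baseline.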

[11] = BSK_3C_Vis: BioMAP Diversity Plus: 3C Assay for Morphology Visualization (AID 2283025); conditions: primary human endothelial cells (HUVEC);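 note: fitted both ways so gain or loss versus DMSO counts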
Procedure, shortened: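 Human umbilical vein endothelial cells in the 3C system were imaged by light microscopy 24 h after chemical dosing to record cell morphology. Activity was fitted bidirectionally against DMSO as negative control and baseline; the endpoint serves as a background control.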

[12] = read-out: Pselectin, SELP (gene 6403); experiment: BSK_4H_Pselectin: BioMAP Diversity Plus: 4H Assay for Pselectin Biomarker Activity (AID 2283026); conditions: primary human endothelial cells (HUVEC); actives raise or lower the signal
Procedure, shortened: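 Primary human umbilical vein endothelial cells were exposed to test chemical for 24 h, then cell-surface P-selectin was quantified by ELISA. Activity was fitted bidirectionally against DMSO as negative control and baseline.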

[13] = BSK_4H_SRB: Viability Assessment in the BioMAP Diversity Plus: 4H Assay (AID 2283027); conditions: primary human endothelial cells (HUVEC);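 note: cells exposed to compound for 24 h before staining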
Procedure, shortened: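 Human umbilical vein endothelial cells were dosed with chemical and, after 24 h, fixed with 10% TCA, stained with 0.1% sulforhodamine B, and read at 560 nm to give total protein as a cytotoxicity measure. Bidirectional fitting relative to DMSO control.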

[14] = BSK_BE3C_SRB: Viability Assessment in the BioMAP Diversity Plus: BE3C Assay (AID 2283028); conditions: primary human bronchial epithelial cells
Procedure, shortened: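 Human primary bronchial epithelial cells were exposed to test chemicals for 24 h. Total protein in parallel cultures was then measured by staining with 0.1% sulforhodamine B after 10% TCA fixation, with absorbance read at 560 nm. Activity was fitted bidirectionally against DMSO.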

[15] = read-out: Thrombomodulin, THBD (gene 7056); experiment: BSK_3C_Thrombomodulin: BioMAP Diversity Plus: 3C Assay for Thrombomodulin Biomarker Activity (AID 2283029); conditions: primary human endothelial cells (HUVEC); actives raise or lower the signal
Procedure, shortened: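 Primary human umbilical vein endothelial cells (3C system) were exposed to chemical for 24 h, then thrombomodulin levels were measured by ELISA. Activity was fitted bidirectionally against the DMSO negative control as baseline.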

[16] = read-out: Urokinase-type plasminogen activator receptor (uPAR), PLAUR (gene 5329); experiment: BSK_4H_uPAR: BioMAP Diversity Plus: 4H Assay for Urokinase-type plasminogen activator receptor (uPAR) Biomarker Activity (AID 2283030); conditions: primary human endothelial cells (HUVEC); actives raise or lower the signal
Procedure, shortened: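 Primary human umbilical vein endothelial cells were exposed to chemical for 24 h before cell-surface uPAR was quantified by ELISA. Activity was fitted bidirectionally against the DMSO negative control baseline.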

[17] = biological target: Retinoic acid receptor RXR-alpha (Homo sapiens) (UniProt P19793); experiment: ATG_RXRa_TRANS: Attagene TRANS-FACTORIAL HepG2 Assay for human Retinoid X Receptor alpha (RXRa) (AID 2283012; active = hit-call score of the fitted dose curve at least 0.9, where 1 is the maximum)
Procedure, shortened: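 HepG2 cells transiently transfected with multiplexed GAL4-UAS reporter units and chimeric NR-GAL4 fusions, dosed 24 h. Reporter mRNA measured by RT-PCR, FAM labelling, HpaI digestion and capillary electrophoresis; gain-of-signal fitted relative to DMSO baseline.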

[18] = read-out: E-selectin (Homo sapiens) (UniProt P16581); experiment: BSK_3C_Eselectin: BioMAP Diversity Plus: 3C Assay for Eselectin Biomarker Activity (AID 2283015); conditions: primary human endothelial cells (HUVEC); actives raise or lower the signal;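 note: cell surface E-selectin protein quantified by ELISA 24 h after dosing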
Procedure, shortened: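 Primary human umbilical vein endothelial cells (3C system) were dosed with chemical and cell-surface E-selectin measured by ELISA 24 h later. Bidirectional curve fitting used DMSO as negative control and baseline.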

[19] = biological target: human Vitamin D Receptor (VDR), VDR (gene 7421) (UniProt P11473); experiment: ATG_VDR_TRANS: Attagene TRANS-FACTORIAL HepG2 Assay for human Vitamin D Receptor (VDR) (AID 2283022; active = hit-call score of the fitted dose curve at least 0.9, where 1 is the maximum)
Procedure, shortened: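 HepG2 cells were transiently transfected with multiple GAL4-UAS reporter units, so signal reflects exogenous chimeric receptor-Gal4 activity. After 24 h compound exposure, reporter mRNA was measured by RT-PCR, fluorescent labelling and capillary electrophoresis, fitted for gain of signal versus DMSO.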

Measured: outcome

Retinoic acid receptor RXR-alpha (Homo sapiens), sequence (P19793 whole entry, looked up, the tested form may be a part): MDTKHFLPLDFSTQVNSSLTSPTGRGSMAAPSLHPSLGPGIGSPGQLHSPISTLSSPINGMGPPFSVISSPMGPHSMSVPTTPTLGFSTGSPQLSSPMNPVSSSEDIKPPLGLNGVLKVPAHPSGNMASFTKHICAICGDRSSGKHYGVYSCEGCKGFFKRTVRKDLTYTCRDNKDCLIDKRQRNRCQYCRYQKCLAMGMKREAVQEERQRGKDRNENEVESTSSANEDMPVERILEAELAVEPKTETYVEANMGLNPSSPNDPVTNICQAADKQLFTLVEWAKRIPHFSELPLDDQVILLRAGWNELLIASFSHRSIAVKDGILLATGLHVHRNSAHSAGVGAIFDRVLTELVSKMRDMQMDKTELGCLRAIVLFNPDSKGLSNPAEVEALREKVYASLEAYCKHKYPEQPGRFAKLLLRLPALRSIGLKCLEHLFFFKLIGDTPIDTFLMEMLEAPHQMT
human Retinoid X Receptor beta (RXRb), RXRB (gene 6257), sequence (P28702 whole entry, looked up, the tested form may be a part): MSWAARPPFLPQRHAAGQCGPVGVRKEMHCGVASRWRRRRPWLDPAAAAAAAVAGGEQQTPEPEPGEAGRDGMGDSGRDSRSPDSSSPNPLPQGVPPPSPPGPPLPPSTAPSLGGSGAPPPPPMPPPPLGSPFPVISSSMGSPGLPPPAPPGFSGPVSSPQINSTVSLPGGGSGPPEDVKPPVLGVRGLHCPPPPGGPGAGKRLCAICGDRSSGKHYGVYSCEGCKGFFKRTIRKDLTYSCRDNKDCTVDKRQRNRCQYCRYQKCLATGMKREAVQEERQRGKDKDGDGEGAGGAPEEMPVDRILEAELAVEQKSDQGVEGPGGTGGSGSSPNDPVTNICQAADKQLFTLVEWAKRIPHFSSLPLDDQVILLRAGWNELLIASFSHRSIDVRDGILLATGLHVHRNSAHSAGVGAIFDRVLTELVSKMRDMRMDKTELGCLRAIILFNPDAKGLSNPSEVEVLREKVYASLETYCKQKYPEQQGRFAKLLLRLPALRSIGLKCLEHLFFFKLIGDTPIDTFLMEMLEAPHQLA
human Thyroid Receptor alpha (THRa1), THRA (gene 7067), sequence (P10827 whole entry, looked up, the tested form may be a part): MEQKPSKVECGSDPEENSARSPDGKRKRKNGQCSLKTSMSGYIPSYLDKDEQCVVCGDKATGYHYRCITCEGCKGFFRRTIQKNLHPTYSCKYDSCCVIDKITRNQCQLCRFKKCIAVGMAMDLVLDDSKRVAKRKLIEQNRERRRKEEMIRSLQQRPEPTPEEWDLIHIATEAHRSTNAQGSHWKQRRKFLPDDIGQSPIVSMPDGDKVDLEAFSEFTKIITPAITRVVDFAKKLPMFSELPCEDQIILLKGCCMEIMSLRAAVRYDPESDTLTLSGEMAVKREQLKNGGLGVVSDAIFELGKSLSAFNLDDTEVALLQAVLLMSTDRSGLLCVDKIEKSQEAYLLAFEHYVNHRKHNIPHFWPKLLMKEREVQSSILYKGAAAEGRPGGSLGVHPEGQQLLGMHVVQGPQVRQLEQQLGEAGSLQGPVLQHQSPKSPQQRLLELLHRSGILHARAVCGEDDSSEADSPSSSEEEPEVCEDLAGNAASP
E-selectin (Homo sapiens), sequence (P16581 whole entry, looked up): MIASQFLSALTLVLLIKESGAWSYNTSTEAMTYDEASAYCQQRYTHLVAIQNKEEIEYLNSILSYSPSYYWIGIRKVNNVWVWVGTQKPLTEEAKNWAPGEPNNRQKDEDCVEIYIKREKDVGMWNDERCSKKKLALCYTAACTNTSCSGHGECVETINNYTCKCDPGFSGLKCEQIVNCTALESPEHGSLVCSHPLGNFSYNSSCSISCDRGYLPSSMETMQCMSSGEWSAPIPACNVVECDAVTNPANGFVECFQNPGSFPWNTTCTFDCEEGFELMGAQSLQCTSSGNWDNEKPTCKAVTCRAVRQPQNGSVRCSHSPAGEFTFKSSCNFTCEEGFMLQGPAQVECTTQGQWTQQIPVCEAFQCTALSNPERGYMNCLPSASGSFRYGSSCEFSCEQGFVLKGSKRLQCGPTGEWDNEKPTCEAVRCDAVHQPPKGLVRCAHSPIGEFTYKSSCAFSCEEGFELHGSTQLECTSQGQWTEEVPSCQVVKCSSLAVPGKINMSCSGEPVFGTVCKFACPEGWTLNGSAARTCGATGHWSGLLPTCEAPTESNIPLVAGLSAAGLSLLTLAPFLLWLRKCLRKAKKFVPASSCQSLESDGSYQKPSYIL
human Vitamin D Receptor (VDR), VDR (gene 7421), sequence (P11473 whole entry, looked up, the tested form may be a part): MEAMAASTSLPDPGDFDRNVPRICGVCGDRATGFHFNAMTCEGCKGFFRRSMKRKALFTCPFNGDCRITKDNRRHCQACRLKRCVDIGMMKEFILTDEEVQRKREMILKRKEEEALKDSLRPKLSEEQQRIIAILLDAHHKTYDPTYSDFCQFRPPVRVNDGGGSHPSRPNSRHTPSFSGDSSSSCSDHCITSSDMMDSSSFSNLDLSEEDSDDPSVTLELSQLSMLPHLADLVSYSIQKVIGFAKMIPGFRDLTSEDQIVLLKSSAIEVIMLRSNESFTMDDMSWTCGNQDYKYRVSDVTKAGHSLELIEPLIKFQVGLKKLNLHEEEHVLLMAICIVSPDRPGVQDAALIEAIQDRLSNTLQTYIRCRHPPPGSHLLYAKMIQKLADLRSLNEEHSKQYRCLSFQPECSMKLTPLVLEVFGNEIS

CCn1nc(C)c2c1C(=O)NCC(c1ccc(O)cc1)=N2
not listed: [17] | [18] | [19]
inactive: all other assays above

CC(=O)c1ccccc1
not listed: [1] | [4] | [19]
inactive: all other assays above

NC(=O)N(O)[C@@H]1COc2cc(OCc3ccccc3)ccc21
not listed: [1] | [2] | [17] | [18]
inactive: all other assays above

Cn1cc[nH]c1=S
not listed: [2] | [17] | [19]
inactive: all other assays above

c1ccc2cc3ccccc3cc2c1
not listed: [1]
inactive: all other assays above

CCCCOC(=O)c1ccccc1
not listed: [2] | [19]
inactive: all other assays above

C=CN1CCCC1=O
not listed: [1] | [2] | [19]
inactive: all other assays above

CC(C)CC(C)O (configuration not stated)
not listed: [1] | [2] | [17] | [18] | [19]
inactive: all other assays above

Cc1ccc(S(=O)(=O)NC(=O)NN2CCCCCC2)cc1
not listed: [2] | [4] | [18]
inactive: all other assays above

OCCOCCOCCO
not listed: [2] | [7] | [18]
inactive: all other assays above

CC(C)CCCCCCOC(=O)C1CCCCC1C(=O)OCCCCCCC(C)C (configuration not stated)
not listed: [1] | [17] | [18]
inactive: all other assays above

OC(CCl)CCl
not listed: [1] | [2] | [17]
inactive: all other assays above
